Results on 37 compounds are retold here after PubChem BioAssay (NCI).

The panel holds about 79,000 compounds, 15% with a hit somewhere; the sample as a whole holds those more often. Values without a mark were called inactive. The source made the active and inactive calls. Rule as the data show it: active = growth inhibition above about 70%; inactive = the rest. Where a SMILES comes first, the peptide text is derived from it. [ ]: non-standard residue; d: D form. The star is where a group is joined. ξ: configuration not given here. Cbz = O=C(OCc1ccccc1)*; ξNva = CCCC(N)C(=O)O

Assay [1] can be described thus: NCI Yeast Anticancer Drug Screen. Data for the rad50 strain (AID 155).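 Also: 0% = growth of vehicle-only cultures of the same strain.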 Particulars: S. cerevisiae rad50 strain growth inhibition; at 50.0 µM; active compounds read high. Put shortly: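 DNA repair mutant yeast, compound exposure, growth read-out; inhibition is taken relative to vehicle.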
A short description of assay [2]: NCI Yeast Anticancer Drug Screen. Data for the mec2-1 strain (AID 157). The settings on record: S. cerevisiae mec2-1 strain, at 50.0 µM, active compounds read high. An outline of the steps: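 Mutant yeast (mec2-1) grown with compound; growth inhibition relative to vehicle control reported.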
A short description of assay [3]: NCI Yeast Anticancer Drug Screen. Data for the sgs1 mgt1 strain (AID 161).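 Also: 0% = growth of cultures given vehicle only.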 Particulars: S. cerevisiae sgs1 mgt1 strain, at 50.0 µM, active compounds read high. Put shortly:
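Percent growth inhibition was derived by comparing compound-exposed mutant yeast with vehicle-exposed cultures. The strain carries alterations in DNA damage repair.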

Assay [4] can be described thus: NCI Yeast Anticancer Drug Screen. Data for the cln2 rad14 strain (AID 165).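 Also: 0% = growth equal to vehicle treated cultures.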 Particulars: S. cerevisiae cln2 rad14 strain, at 50.0 µM, active compounds read high. Put shortly: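 Readout is yeast growth inhibition versus vehicle-treated controls, using a strain with cln2 and rad14 alterations exposed to compound.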
Assay [5] is described as follows: NCI Yeast Anticancer Drug Screen. Data for the bub3 strain (AID 167). The settings on record: S. cerevisiae bub3 mutant strain, at 50.0 µM, active compounds read high. An outline of the steps: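 In this screen, a yeast mutant lacking normal mitotic checkpoint function is challenged with compound. Relative growth versus vehicle gives the inhibition value.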
Assay [6] in a line: NCI Yeast Anticancer Drug Screen. Data for the mlh1 rad18 strain (AID 175). The settings on record: S. cerevisiae mlh1 rad18 strain growth inhibition; at 50.0 µM; active compounds read high. An outline of the steps: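 Genetically defined yeast (DNA repair-deficient) exposed to compounds; growth inhibition determined relative to vehicle.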

For the compound `CNc1cccc2c1C(=O)c1ccccc1C2=O`, the growth inhibition in assay [1] was 0.55%; in assay [2], -9.95%; in assay [3], 19.4%; in assay [4], 1.35%; in assay [5], 3.85%; in assay [6], 17.9%.

Take `Cc1ccc2c(c1)C(c1ccccc1)(c1ccccc1)N(c1ccccc1)S2(=O)=O`: the growth inhibition was 51.2% in assay [1]; 34.2% in assay [2]; 64.7% in assay [3]; 25.2% in assay [4]; 20.5% in assay [5]; 58.6% in assay [6].

In the case of `Nc1c(N=Nc2ccc(S(=O)(=O)O)cc2)cc2c3c(cccc13)CC2`, the growth inhibition in assay [1] is 11.3%; in assay [2], 2.35%; in assay [3] it was 20.6%; in assay [4] it was 8.65%; in assay [5] it was -39.5%; in assay [6] it was 2.4%.

Regarding `CSCCC(NC(=O)c1ccccc1)C(=O)O` (configuration not stated), the growth inhibition in assay [1] was -2.95%; in assay [2] it was -15%; in assay [3], 1.35%; in assay [4], 3.85%; in assay [5] it was 3.3%; in assay [6] it was -10.6%.

On to `CN(C)c1ccc(/C=C(\C#N)C(=O)c2ccccc2)cc1`, for which the growth inhibition in assay [1] is -9.8%; in assay [2] it was 8.25%; in assay [3] it was 8.9%; in assay [4], -7.15%; in assay [5], 6.85%; in assay [6] it was 22.9%.

Consider `O=C(OCC(COC(=O)c1ccccc1)OC(=O)c1ccccc1)c1ccccc1`, for which the growth inhibition in assay [1] is -7.15%; in assay [2] it was 2.15%; in assay [3], 8.8%; in assay [4], -24.6%; in assay [5], 38.8%; in assay [6], 0.65%.

Consider `CSc1ccc(OC(=O)C(C)NC(=O)C(CO)NC(=O)OCc2ccccc2)cc1` (configuration not stated), for which the growth inhibition was 5.85% in assay [1]; 1.55% in assay [2]; -1.05% in assay [3]; -2% in assay [4]; -1.6% in assay [5]; 15.2% in assay [6].

Turning to `Cc1cc([O-])c([I+]c2ccccc2)c(=O)[nH]1`, the growth inhibition in assay [1] is 93.3% (active); in assay [2], 66.8%; in assay [3] it was 97.8% (active); in assay [4], 95.6% (active); in assay [5], 95.5% (active); in assay [6], 90.2% (active).

For the compound `COC(=O)c1ccc(C(=O)OC)c(O)c1O`, the growth inhibition in assay [1] was 11.3%; in assay [2], 27.9%; in assay [3] it was 8.85%; in assay [4], -2.85%; in assay [5] it was 12.8%; in assay [6] it was 16.4%.

Take `COc1ccc(C(=O)C(C(=O)CCC(=O)Nc2cccc(Cl)c2)c2ccc(OC)cc2)cc1` (configuration not stated): the growth inhibition in assay [1] is -25.1%; in assay [2], -9.4%; in assay [3] it was -20.2%; in assay [4] it was -4.9%; in assay [5], 0.5%; in assay [6], -0.15%.

Consider `C[n+]1cc(Br)c2ccccc2c1`, for which the growth inhibition is 4.05% in assay [1]; -6.25% in assay [2]; 3.4% in assay [3]; -13.2% in assay [4]; 1.4% in assay [5]; 3.45% in assay [6].

Regarding `C=CCOCn1cc(C)c(=O)[nH]c1=O`, the growth inhibition in assay [1] was 5.6%; in assay [2] it was 17.4%; in assay [3], 36.4%; in assay [4] it was 5.5%; in assay [5], 6.5%; in assay [6] it was 17.4%.

In the case of `CC(C)C1CCC2(CC1)CCN(CCCN(C)C)CC2`, the growth inhibition in assay [1] was -4.65%; in assay [2] it was 25.3%; in assay [3], 9.15%; in assay [4], -23.6%; in assay [5], 7.25%; in assay [6], -7.65%.

For the compound `CCOC(=O)C1C(=O)CC(C)(O)C(C(=O)OCC)C1c1ccc(N(C)C)cc1` (configuration not stated), the growth inhibition in assay [1] is -32.7%; in assay [2], -15.7%; in assay [3], -3.6%; in assay [4], -37%; in assay [5] it was -1.4%; in assay [6], -10.2%.

Turning to `CC1(C)CC(OP(=O)(OC2CC(C)(C)N(O)C(C)(C)C2)c2ccccc2)CC(C)(C)N1O`, the growth inhibition is 32.1% in assay [1]; 8.45% in assay [2]; 11.1% in assay [3]; -21.1% in assay [4]; 6.3% in assay [5]; 6.5% in assay [6].

On to `NC(=O)n1ncc(Cl)c(Cl)c1=O`, for which the growth inhibition in assay [1] was -7.25%; in assay [2], -1.5%; in assay [3], 2.1%; in assay [4], 4.3%; in assay [5] it was -1.8%; in assay [6] it was 7.35%.

For the compound `COc1cc(C2SCC(=O)N2c2ccc(-n3c(-c4ccccc4)nc4ccccc4c3=O)cc2)ccc1O` (configuration not stated), the growth inhibition was -12.6% in assay [1]; -8.75% in assay [2]; 10.7% in assay [3]; -36.2% in assay [4]; 3.3% in assay [5]; 22% in assay [6].

For `O=C(O)c1ccc(F)c([N+](=O)[O-])c1`, the growth inhibition in assay [1] is 7.15%; in assay [2] it was -16.6%; in assay [3], 17.4%; in assay [4], -22.6%; in assay [5], -11.6%; in assay [6], 12.4%.

Regarding `CCC(CCCCCc1ccccc1)(C(=O)O)C(=O)O`, the growth inhibition in assay [1] is -0.7%; in assay [2], 10.8%; in assay [3], 21.7%; in assay [4], -55%; in assay [5], -5.2%; in assay [6], -2.95%.

Regarding `N#Cc1cccc(N2C(=O)C3C4C=CC(C3C2=O)C2C(=O)N(c3cccc(C#N)c3)C(=O)C42)c1` (configuration not stated), the growth inhibition in assay [1] was -8.5%; in assay [2] it was -0.65%; in assay [3], -6.25%; in assay [4], 26.6%; in assay [5], -0.35%; in assay [6] it was -18.4%.

`O=[N+]([O-])c1ccccc1C1N2CCCCC2[C@@H]2c3[nH]c4ccccc4c3CCN12` (some centres not stated): the growth inhibition in assay [1] is 0.2%; in assay [2], -11.9%; in assay [3] it was 3.3%; in assay [4], 1.85%; in assay [5] it was 3.05%; in assay [6], 8.3%.

With `Cc1ccc(S(=O)(=O)NNCCC#N)cc1`, the growth inhibition was -5% in assay [1]; 6.05% in assay [2]; -4.35% in assay [3]; -0.15% in assay [4]; -4.9% in assay [5]; 7.75% in assay [6].

In the case of `COc1ccc(-c2cc(C(=O)N/N=C/c3ccc([N+](=O)[O-])cc3)c3ccc(C)cc3n2)cc1OC`, the growth inhibition in assay [1] was 43.6%; in assay [2], 13.7%; in assay [3] it was 39.1%; in assay [4], 14.6%; in assay [5], -1.05%; in assay [6], 46.9%.

On to `O=C(O)C(C(C(=O)O)P(=O)(O)O)P(=O)(O)O` (configuration not stated), for which the growth inhibition was -17.9% in assay [1]; -30.8% in assay [2]; -50.6% in assay [3]; -38.8% in assay [4]; -12.2% in assay [5]; -62.3% in assay [6].

With `CCOC(=O)[C@H]1Nc2ccc(Cl)cc2[C@H]2OCC[C@@H]12`, the growth inhibition in assay [1] is 5.5%; in assay [2] it was -10.9%; in assay [3], -2.4%; in assay [4] it was 23.8%; in assay [5] it was 3.15%; in assay [6], -0.7%.

In the case of `N=C(CN1CCCCC1)N1CCCCC1`, the growth inhibition is -2.5% in assay [1]; -15.3% in assay [2]; -5.15% in assay [3]; -58.1% in assay [4]; 10.2% in assay [5]; 12.6% in assay [6].

Turning to `Cc1nn(C)c(=O)c(N)c1-c1cc(-c2ccc(Cl)cc2)n[nH]1`, the growth inhibition in assay [1] was 13.9%; in assay [2], 4.45%; in assay [3], 19.9%; in assay [4], 20.1%; in assay [5] it was 18.1%; in assay [6], 13.9%.

Regarding `C1=CC2C3CSCC3C1C1CC21` (configuration not stated), the growth inhibition in assay [1] is 7.95%; in assay [2], -7.85%; in assay [3], -4.4%; in assay [4], -35.1%; in assay [5], -17%; in assay [6], -3.05%.

For `CCOC(=O)CNCc1ccc(Cl)c(Cl)c1`, the growth inhibition was 16.1% in assay [1]; 4.15% in assay [2]; 28.2% in assay [3]; -15.6% in assay [4]; 26.9% in assay [5]; 21.9% in assay [6].

In the case of `O=C1CCCC2C(O)CCC[C@H]12` (some centres not stated), the growth inhibition in assay [1] is -9%; in assay [2], -2.9%; in assay [3], -21.8%; in assay [4], 1%; in assay [5] it was -7.7%; in assay [6], -1.9%.

Consider `CC(C)(C)NC(=O)Oc1cccnc1`, for which the growth inhibition in assay [1] is 7.1%; in assay [2], -4.6%; in assay [3] it was -12.6%; in assay [4] it was -42.4%; in assay [5], 27.6%; in assay [6] it was 8%.

Regarding `CCCC(NC(=O)OCc1ccccc1)C(=O)NCC(=O)NCC(=O)OC` (stereo not drawn) (Cbz-[ξNva]-Gly-Gly-OMe), the growth inhibition in assay [1] was -30.8%; in assay [2], 0.15%; in assay [3], 12.2%; in assay [4], 30.9%; in assay [5] it was 0.5%; in assay [6], 11.3%.

Regarding `Nc1ccc(S(=O)(=O)O)cc1N`, the growth inhibition in assay [1] was -15.3%; in assay [2] it was -11.1%; in assay [3], -8%; in assay [4] it was -19.5%; in assay [5], 2.95%; in assay [6], -4.5%.

On to `Cc1c(-c2ccccc2)nnn1-c1ccc(F)c(Cl)c1`, for which the growth inhibition in assay [1] was -16.4%; in assay [2] it was -27.1%; in assay [3], -8.75%; in assay [4] it was -10.4%; in assay [5], 6.95%; in assay [6], -12.4%.

As for `CC1(C)N=C(N)N=C(N)N1c1ccc(CCCCc2ccccc2)cc1`, the growth inhibition in assay [1] was 99.6% (active); in assay [2], 99.7% (active); in assay [3], 99.8% (active); in assay [4], 99.3% (active); in assay [5], 50%; in assay [6], 46.1%.

Regarding `CCC1(O)CC2CN(CCc3c([nH]c4ccccc34)C(C(=O)OC)(c3cc4c(cc3OC)N(C)C3C(O)(C(N)=O)C(O)C5(CC)C=CCN6CCC43C65)C2)C1` (configuration not stated) (tested in a mixture with another compound), the growth inhibition was -2.3% in assay [1]; -21.1% in assay [2]; -0.35% in assay [3]; 2.7% in assay [4]; 1.05% in assay [5]; 20.7% in assay [6].

Turning to `Nc1nc(N)nc(C2CC3C=CC2C3)n1` (configuration not stated), the growth inhibition was -1.55% in assay [1]; -13.9% in assay [2]; -4.4% in assay [3]; -10% in assay [4]; 2.1% in assay [5]; -0.95% in assay [6].
